Source: PubChem (Broad Institute)
DUX4 inh – blocks DUX4-driven transcriptional activation. 293T-iDUX4 ZSCAN4-Gaussia luciferase reporter, 24 h; stronger effect = lower value. activity change, negative = inhibition, % (concentration not given with the values). AID 1224904. 37,000 compounds, 0.8% hits;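 active = mean inhibition of at least 10% in the main channel, exceeding the control channel by a set limit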;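 note: 0% = median of neutral control wells and -100% = median of positive control wells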
An asterisk follows results filed as active. Shown is part of a subset that was picked to be rich in hits.

SMILES	DUX4 inh
CN1CCCCN2[C@H](CO)[C@H](c3ccc(C#Cc4ccccc4F)cc3)[C@@H]2C1	6
CCCNC(=O)N1C[C@H](O)COC[C@H]2O[C@H](CC(=O)N3CCCCC3)CC[C@@H]21	0
N#Cc1ccc(-c2ccc([C@H]3[C@@H](CO)N4CCCCN(C(=O)Nc5ccc(F)cc5)C[C@H]34)cc2)cc1	-39*
C[C@@H]1CN([C@H](C)CO)C(=O)c2cccc(NC(=O)C3CCOCC3)c2O[C@H]1CN(C)C(=O)Nc1cccc2ccccc12	4
C[C@H](CO)N1C[C@H](C)[C@H](CN(C)S(=O)(=O)c2cccs2)Oc2ccc(NC(=O)CCN3CCOCC3)cc2C1=O	1
CCS(=O)(=O)N1CCCCN2[C@H](CO)[C@@H](c3ccc(-c4ccccc4C)cc3)[C@@H]2C1	10
CC(C)NC(=O)N(C)C[C@@H]1OCCCC[C@@H](C)Oc2ccc(NS(C)(=O)=O)cc2C(=O)N([C@@H](C)CO)C[C@H]1C	-3
O=C(C[C@H]1C[C@H]2c3cc(NS(=O)(=O)c4ccc(F)cc4)ccc3O[C@H]2[C@H](CO)O1)NCc1ccccn1	-6
O=C(Cc1ccncc1)N1CC[C@@H]2[C@H](CO)Nc3ccc(-c4ccccc4F)cc3[C@@H]21	-48*
CC(=O)N1CC[C@@H]2[C@@H](CO)Nc3ccc(C#Cc4cccnc4)cc3[C@@H]21	5
COc1cccc(S(=O)(=O)N2CCCCN3[C@H](C2)[C@H](c2ccc(-c4cccnc4)cc2)[C@@H]3CO)c1	-35*
O=C(c1ccncc1)N1CC2(C1)[C@H](c1ccccc1)[C@H](CO)N2CC1CC1	12
C/C=C/c1ccc(C2[C@@H]3CN(C(=O)Cc4ccncc4)C[C@H]2N3)cc1 (stereo partly drawn)	7
CN(C)C(=O)c1cccc(-c2ccc(C3[C@H]4CNC[C@@H]3N4Cc3ccc4c(c3)OCO4)cc2)c1 (stereo partly drawn)	8
O=S(=O)(c1ccccc1)N1CCCCN2[C@H](CO)[C@@H](c3ccc(C#CC4CCCC4)cc3)[C@@H]2C1	7
C/C=C/c1ccc([C@@H]2[C@@H](CO)N3CCCCN(S(=O)(=O)c4ccc(F)cc4)C[C@H]23)cc1	-8
CO[C@H]1CN(C)C(=O)c2cc(NC(=O)CC(F)(F)F)ccc2OC[C@@H](C)NC[C@H]1C	2
O=C(C[C@@H]1C[C@@H]2c3cc(NC(=O)Nc4ccc(C(F)(F)F)cc4)ccc3O[C@@H]2[C@H](CO)O1)NCc1ccc(Cl)cc1	3
COc1ccccc1-c1ccc([C@H]2[C@H](CO)N3CCCCN(Cc4ccncc4)C[C@@H]23)cc1	2
COc1ccc2c3c([nH]c2c1)[C@H](CO)N(C)CC31CN(C(=O)c2ccccc2F)C1	-7
CCNC(=O)C[C@H]1CC[C@@H]2[C@H](COC[C@H](O)CN2C(=O)c2cc(Cl)cc(Cl)c2)O1	-3
C[C@H](CO)N1C[C@H](C)[C@@H](CN(C)C)OCc2ccccc2-c2c(n(C)c3ccccc23)C1=O	3
C[C@@H]1CC(=O)NCC/C=C\C[C@H](c2cccc(Cl)c2)NC1=O	-6
COc1cccc(C(=O)N2C[C@H]3[C@@H](c4ccccc42)[C@H](CO)N3C(C)=O)c1	0
C/C=C/c1ccc([C@@H]2[C@@H](CO)N3CCCCN(C(=O)Nc4ccc(OC)cc4)C[C@@H]23)cc1	-27*
SMILES	DUX4 inh
COCC(=O)N1CC2(CCN(C(=O)NC(C)C)CC2)c2c(n(C)c3cc(OC)ccc23)[C@H]1CO	9
OC[C@H]1[C@H](c2ccc(C#Cc3ccccc3)cc2)[C@H]2CN(CC3CCOCC3)CCCCN21	-8
CCS(=O)(=O)N1CC2(CN(C(=O)Nc3cccc(F)c3)[C@H](CO)c3c2c2ccc(OC)cc2n3C)C1	-6
C[C@H](CO)N1C[C@H](C)[C@@H](CN(C)Cc2cccc(O)c2)OCc2ccccc2-c2ccccc2C1=O	0
CN1c2ccc(Br)cc2[C@H]2[C@H](CCN2C(=O)c2cccc(F)c2)[C@H]1CO	-9
CN(C)C(=O)C[C@H]1CC[C@@H]2[C@H](COC[C@H](O)CN2CC2CCOCC2)O1	4
C[C@H](O)C#Cc1ccc([C@@H]2[C@H]3CN(C(=O)c4ccc5c(c4)OCO5)CCCCN3[C@H]2CO)cc1	23
O=C(C[C@@H]1CC[C@H]2[C@@H](COC[C@H](O)CN2C(=O)Nc2ccccc2)O1)NCc1ccncn1	13
CNC[C@@H]1OCCCC[C@H](C)Oc2ccc(NC(=O)Nc3c(C)noc3C)cc2C(=O)N([C@H](C)CO)C[C@H]1C	-1
CCN1Cc2cc(C(=O)NCCN3CCCC3)nc(-c3cccc(C4=CCCC4)c3)c2[C@H]1CCO	3
COc1ccc(CN2CC3(CN(C(=O)c4ccccc4)C3)c3c([nH]c4cc(OC)ccc34)[C@@H]2CO)cc1	-51*
O=C(C[C@@H]1CC[C@@H]2[C@H](COC[C@@H](O)CN2C(=O)Nc2ccc(Cl)cc2)O1)NCCc1ccncc1	5
COc1ccc(S(=O)(=O)N2CCCCN3[C@H](C2)[C@H](c2ccc(C#CC(C)C)cc2)[C@@H]3CO)cc1	8
COCC(=O)Nc1ccc2c(c1)C(=O)N(C)[C@H]1CC[C@H](CC(=O)Nc3cn(C)nc3C)O[C@@H]1CO2	-4
O=C(c1ccccc1)N1CC[C@@H]2[C@H]1c1cc(C#Cc3cccc(F)c3)ccc1N[C@@H]2CO	-4
Cc1cccc(-c2ccc([C@@H]3[C@@H](CO)N4CCCCN(Cc5ccncc5)C[C@H]34)cc2)c1	-5
COc1ccc2c3c(n(C)c2c1)[C@@H](CO)N(C(=O)c1ccccc1)CC31CN(C)C1	6
C[C@@H]1CN([C@@H](C)CO)C(=O)c2cc(C#CC3(O)CCCC3)cnc2O[C@@H]1CN(C)C(=O)Nc1ccc2c(c1)OCO2	-1
CCCC#Cc1ccc([C@H]2[C@H](CO)N3C(=O)CN(C(=O)Nc4cccc(F)c4)C[C@@H]23)cc1	-69*
COc1ccc2c3c(n(C)c2c1)[C@H](CO)N(C(=O)c1ccccn1)CC31CCN(C(C)=O)CC1	5
COc1ccc(C#Cc2ccc([C@H]3[C@H](CO)N4CCCCN(S(=O)(=O)c5ccccc5)C[C@@H]34)cc2)cc1	-30*
CC(C)(O)C#Cc1ccc([C@H]2[C@@H](CO)N3CCCCN(Cc4ccccc4F)C[C@@H]23)cc1	19
O=C(CN1CCOCC1)N1CCCCN2[C@@H](CO)[C@@H](c3ccc(C#Cc4ccccc4F)cc3)[C@@H]2C1	-9
COc1cccc(S(=O)(=O)N2C[C@@H](O)COC[C@H]3O[C@H](CC(=O)Nc4ccccc4)CC[C@@H]32)c1	-6
O=C(c1ccccc1)N1CC(=O)N2[C@@H](CO)[C@H](c3ccc(/C=C/c4ccccc4)cc3)[C@@H]2C1	2
SMILES	DUX4 inh
Cc1ccccc1S(=O)(=O)N1CC[C@@H]2[C@@H](CO)N(C)c3ccc(Br)cc3[C@@H]21	-23*
O=C(Cc1ccncc1)N1CC[C@@H]2[C@@H](CO)Nc3ccc(-c4cccc(F)c4)cc3[C@@H]21	-9
CN(C)C(=O)C[C@@H]1CC[C@@H](NC(=O)Nc2cccc(F)c2)[C@H](CO)O1	2
COc1ccc2c3c([nH]c2c1)[C@@H](CO)N(C(=O)c1ccncc1)CC31CN(Cc2cccnc2)C1	0
O=C(C1CC1)N1CCCCN2[C@H](CO)[C@@H](c3ccc(-c4cccc(F)c4)cc3)[C@@H]2C1	-23*
C/C=C/c1cccc(-c2nc(C(=O)NC3CCC3)cc3c2[C@@H](CCO)N([S@](=O)C(C)(C)C)C3)c1	-6
